Screens from PubChem.
Only some compounds are listed: those with a hit (about 12% of all), similar ones and a draw of the others.
HP1b binding inh: blocks HP1-beta chromodomain binding to methylated histone tails; AlphaScreen HP1-beta / biotin-H3K9me3 peptide binding; P83916; AID 540317; 390,000 compounds, 0.56% hits; Potency, µM (series often up to 114 µM), without a hit: at the highest dose activity change, negative = inhibition, actives largely listed as inhibitors; further: nearly all actives have a fitted effect of over 70% in size
Target sequence (P83916 whole entry, looked up): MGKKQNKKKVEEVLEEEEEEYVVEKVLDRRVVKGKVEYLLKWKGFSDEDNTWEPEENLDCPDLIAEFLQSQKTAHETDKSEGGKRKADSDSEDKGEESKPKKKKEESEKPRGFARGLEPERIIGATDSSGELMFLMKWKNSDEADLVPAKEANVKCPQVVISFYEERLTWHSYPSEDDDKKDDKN
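HP1-beta protein (50 nM final) preincubated 30 min at room temperature with biotinylated H3(1-18)K9me3 peptide (50 nM) in PBS pH 7.4, 0.01% Tween-20, then compound added for 30 min. AlphaScreen streptavidin donor/nickel chelate acceptor beads (10 ug/mL final), 30 min dark, luminescence read.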
G9a inh: G9a (human) methyltransferase inhibition; Q96KQ7; G9a H3K9 monomethylation, AlphaScreen, 2 h; Potency, µM (series often up to 102 µM), for inactives: top-dose activity, negative = inhibition, usual class: inhibitors; 350,000 compounds, 8.8% hits; further: on the % scale 0 is the no-effect control and ±100 the full control effect; nearly all actives have a fitted effect of over 75% in size
Target sequence (Q96KQ7 913-1193 limits assumed): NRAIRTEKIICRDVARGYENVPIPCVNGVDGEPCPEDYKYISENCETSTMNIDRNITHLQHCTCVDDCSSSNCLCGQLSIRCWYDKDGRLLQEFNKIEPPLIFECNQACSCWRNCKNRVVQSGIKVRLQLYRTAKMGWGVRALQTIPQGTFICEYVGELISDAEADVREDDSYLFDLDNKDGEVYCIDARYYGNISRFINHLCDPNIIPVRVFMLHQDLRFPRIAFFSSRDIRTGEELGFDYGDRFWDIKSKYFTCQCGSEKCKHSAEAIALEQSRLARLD
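Chemiluminescent proximity detection of H3K9 monomethylation, read after 10 min bead incubation in the dark. Reaction: 20 nM G9a, 500 nM biotin-H3K9 peptide, 20 uM SAM cofactor, 2 h, room temperature, following 15 min enzyme-compound preincubation.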
JMJD2A Tudor: inhibitors of human JMJD2A Tudor domain; O75164; AlphaScreen JMJD2A-Tudor / H3K4me3 peptide binding; Potency, µM (series often up to 114 µM), for the others: at the highest dose activity change, negative = inhibition, actives largely listed as inhibitors; 390,000 compounds, 4.4% hits; AID 504339; further: on the % scale 0 is the no-effect control and ±100 the full control effect; nearly all actives have a fitted effect of over 50% in size
Sfp inh: inhibitors of Bacillus subtilis Sfp phosphopantetheinyl transferase. Biochemical Sfp PPTase activity, qHTS. Potency, µM, for inactives: largest response in the series, negative = inhibition, most hits filed as inhibitors. 310,000 compounds, 3.5% hits;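 further: the enzyme is Sfp with the accession as filed and its product quenches rhodamine fluorescence; 0% = enzyme reaction without inhibitor and -100% = no enzyme wells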
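Reaction rates are the 30-min fluorescence difference (ex 525, em 598 nm) in wells containing 15 nM Sfp, 5 uM rhodamine-CoA and 12.5 uM BHQ-2-YbbR at pH 7.6 with 10 mM MgCl2.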
BAZ2B block: BAZ2B (human) inhibition | Q9UIF8 | AlphaScreen BAZ2B-H3K14Ac peptide displacement | Potency, µM (series often up to 114 µM), for the others: at the highest dose activity change, negative = inhibition, most hits filed as inhibitors | 360,000 compounds, 4.4% hits | AID 504333; further: on the % scale 0 is the no-effect control and ±100 the full control effect; nearly all actives have a fitted effect of over 60% in size
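BAZ2B 50 nM plus b-H3(5-23)K14Ac 50 nM, PBS pH 7.4/0.01% Tween-20, 30 min RT; compound added (max 110 uM), 30 min RT; streptavidin donor/Ni-chelate acceptor beads 10 ug/mL final, 20 min dark; AlphaScreen read.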
Starred values were filed as active, the others as inactive; [ ] = remark or other dose. The call rests on the fitted dose curve; in most records, active means well fitted curve in the direction sought with a large enough effect; inconclusive means small, poorly fitted or top-dose-only effect, or another doubt; inactive means no such curve, though single readings can be large; an effect the other way counts as inactive or inconclusive. Potency means the concentration at half of the fitted maximal effect.

`O=C(CCCSc1nc2ccccc2[nH]1)NCc1ccccc1F` gave HP1b binding inh 34%, G9a inh -35%, JMJD2A Tudor -9%, Sfp inh 22% and BAZ2B block -12%.
Screening C/C(N)=C(/C#N)C(=O)CSc1nc2ccccc2c(=O)n1Cc1ccc(F)cc1 returned HP1b binding inh 5%, G9a inh -44%, JMJD2A Tudor -21%, Sfp inh 71µM* and BAZ2B block inconclusive.
For CCCc1cc(Nc2cccc(OCC)c2)n2ncnc2n1 the results were HP1b binding inh 38%, G9a inh 56µM*, JMJD2A Tudor -1%, Sfp inh 5% and BAZ2B block 8%.
For CCOC(=O)CSc1nnc(C2CCCCC2)n1C the results were HP1b binding inh 26%, G9a inh inconclusive, JMJD2A Tudor -6%, Sfp inh 11% and BAZ2B block 3%.
COCCOc1cc(NC(=O)CS(=O)CC(=O)N(C)C)c(Cl)cc1Cl (configuration not stated) was read as HP1b binding inh 24%, G9a inh 16%, JMJD2A Tudor -12%, Sfp inh 12% and BAZ2B block 1%.
For O=C(O)c1cc(NS(=O)(=O)c2cccs2)cc(NS(=O)(=O)c2cccs2)c1 the results were HP1b binding inh 28%, G9a inh 17%[59 µM], JMJD2A Tudor -7% and BAZ2B block 6%.
Screening COCCNC(=O)NC(=O)COC(=O)c1ccc2[nH]c3c(c2c1)CCCC3 returned HP1b binding inh 19%, G9a inh -25%, JMJD2A Tudor -18%, Sfp inh 7% and BAZ2B block -2%.
For Cc1ccc(Oc2nc3ccccn3c(=O)c2/C=C(\C#N)c2nc3ccccc3s2)c(C)c1 the results were HP1b binding inh 55%, G9a inh 2.5µM*, JMJD2A Tudor 2% and BAZ2B block -2%.
Cc1nc2c(-c3ccccc3)c(C)nn2c(C)c1CCC(=O)N1CCN(c2ccccc2)CC1 was read as HP1b binding inh 21%, G9a inh 9%[59 µM], JMJD2A Tudor -26% and BAZ2B block -18%.
Cc1cc2n(n1)C(c1ccc(N(C)C)cc1)Nc1ccccc1-2 (configuration not stated) was read as HP1b binding inh -45%, G9a inh 29%[59 µM], JMJD2A Tudor 45µM*, Sfp inh 16% and BAZ2B block 33%.
COC(=O)CSc1nc(N)c(C#N)c(-c2ccco2)c1C#N was read as HP1b binding inh 30%, G9a inh -6%[59 µM], JMJD2A Tudor -6%, Sfp inh -29% and BAZ2B block -1%.
`COc1cc(Cl)c(NC(=O)CN(C)S(=O)(=O)c2ccc3c(c2)CCCC(=O)N3)c(OC)c1` gave HP1b binding inh 37%, G9a inh -1%[59 µM], JMJD2A Tudor -8% and BAZ2B block 2%[57.1 µM].
`COc1ccc(/C=N/NS(=O)(=O)c2ccc(F)cc2)cc1COc1cc(F)ccc1[N+](=O)[O-]` gave HP1b binding inh 45%, G9a inh 6.3µM*, JMJD2A Tudor -9%, Sfp inh -26% and BAZ2B block -19%.
Screening O=C1c2ccc(O)c(O)c2C(=O)c2c(O)ccc(O)c21 returned G9a inh inconclusive and Sfp inh -56%.
For CCN(CC)CCOc1ccc(/C(=C(/Cl)c2ccccc2)c2ccccc2)cc1 the results were HP1b binding inh inconclusive, JMJD2A Tudor 56µM*, Sfp inh inconclusive and BAZ2B block inconclusive.
`O=c1[nH]c(=S)[nH]cc1Oc1ccccc1` gave HP1b binding inh 6% and JMJD2A Tudor -10%.
For Cc1ccc2nc(-c3cccc(-c4nc5ccc(C)cc5o4)n3)oc2c1 the results were HP1b binding inh inconclusive and JMJD2A Tudor 18µM*.
For CC(=O)C1=C(C)NC(SCC(=O)c2ccc(Cl)cc2)=C(C#N)C1CC(C)C (configuration not stated) the results were HP1b binding inh 38%, G9a inh 0.79µM*, JMJD2A Tudor inconclusive, Sfp inh 13µM* and BAZ2B block inconclusive.
`COc1ccc(-c2ccn(-c3cccc(F)n3)n2)cc1` gave HP1b binding inh 9%, G9a inh 14µM*, JMJD2A Tudor inconclusive, Sfp inh -16% and BAZ2B block -16%.
COc1ccc2[nH]c3c4c(ccc3c2c1)C(=O)C=CC4=O was read as HP1b binding inh inconclusive, JMJD2A Tudor inconclusive, Sfp inh 6.3µM* and BAZ2B block 40µM*.
For Cc1ccc(C(=O)C2CCNCC2)cc1 the results were HP1b binding inh 16%, JMJD2A Tudor -9%, Sfp inh -3% and BAZ2B block 15%.
CN(c1ccc(F)cc1)S(=O)(=O)c1ccc(Cl)c(C(=O)NCC(c2ccco2)N2CCCCC2)c1 (configuration not stated) was read as HP1b binding inh -34%, G9a inh 28µM*, JMJD2A Tudor inconclusive and BAZ2B block 56µM*.
`Cc1ccc2c(c1)c1c(c(=O)n(-c3ccccc3)c(=O)n1Cc1ccccc1C)n2C` gave HP1b binding inh 34%, G9a inh -7%[59 µM], JMJD2A Tudor -19% and BAZ2B block -11%.
Screening CCOC(=O)c1ccc(NC(=O)c2cccc3c2C(=O)N(CC2CCCO2)C3)cc1 (configuration not stated) returned HP1b binding inh 34%, G9a inh 5%, JMJD2A Tudor inconclusive, Sfp inh -31% and BAZ2B block -4%.
`Cc1ccc(C(C)C)c(OCCN2CCc3ccccc3C2)c1` gave HP1b binding inh 49%, G9a inh 8%[0.501 µM], JMJD2A Tudor 2%, Sfp inh 2% and BAZ2B block 16%.
Screening Cc1ccc(C(=O)OC2=C(C(=O)c3ccccc3)N(C)S(=O)(=O)c3ccccc32)cc1 returned HP1b binding inh -5%, G9a inh inconclusive, JMJD2A Tudor inconclusive and BAZ2B block -20%.
`N#CCCN(Cc1cccnc1)C(=S)NC(=O)c1ccco1` gave HP1b binding inh 12%, G9a inh 10µM*, JMJD2A Tudor 22µM*, Sfp inh 12% and BAZ2B block inconclusive.
